# Data published in PubChem BioAssay.
# The source made the active and inactive calls.
# Experiments:
# [1] = optical density shifts of acrAB sulA E. coli – strain DRC41, OD650, 48 h, E. coli filamentation inducer project, primary screen (AID 1152); settings: higher = more signal, called active from +8 up or from −8 down;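 also: E. coli MC1000 strain DRC41 lacking acrAB efflux pump and sulA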
# [2] = probe aLefty1 binding on compound microarray – biochemical, small-molecule microarray, 635/667 nm fluorescence, primary screen (AID 1153); settings: higher = more signal;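 also: score merges spot fluorescence with signal-to-noise ratio from the scanned slide images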
# [3] = plasmodial surface anion channel blockers, osmotic lysis – cell-based, P. falciparum Indochina, OD700, 1 h, primary screen (AID 1154); settings: P. falciparum Indochina infected RBC osmotic lysis, higher = more signal, called active from +8 up or from −8 down
# [4] = plasmodial surface anion channel blockers, osmotic lysis – cell-based, P. falciparum Indochina, OD700, 2 h, primary screen (AID 1155);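 also: lysis reports solute entry through the parasite surface anion channel PSAC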; settings: P. falciparum Indochina infected erythrocytes, higher = more signal, called active from +8 up or from −8 down
# [5] = changes in parasitized red cell lysis, either direction – P. falciparum Indochina, OD700, 3 h, PSAC antagonist project, primary screen (AID 1156); settings: P. falciparum-infected erythrocytes, osmotic lysis, higher = more signal, called active from +8 up or from −8 down
# [6] = plasmodial surface anion channel blockers, osmotic lysis – cell-based, P. falciparum Indochina, OD700, 18 h, primary screen (AID 1157); settings: P. falciparum Indochina infected erythrocytes, osmotic lysis OD700, 18 h; higher = more signal, called active from +8 up or from −8 down
# [7] = S6 kinase pathway phospho-S6 level changes – cell-based, A549, cytoblot, luminescence, serum-stimulated, primary screen (AID 1158); settings: 5 h, higher = more signal;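 also: serum-stimulated A549 lung adenocarcinoma cells; signal is phosphorylated S6 detected by cytoblot immunostaining with HRP secondary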
# [8] = biological target: NADPH oxidase 2 (Homo sapiens) (UniProt P04839); assay: compounds shifting NOX2 Amplex Red fluorescence – cell-based, HEK293-NOX2, PMA-stimulated, NOX inhibitor project, primary screen (AID 1159); settings: 45 min, higher = more signal, called active from +8 up or from −8 down; also: test concentration not given here
# [9] = biological target: NADPH oxidase 4 (Homo sapiens) (UniProt Q9NPH5); assay: compounds shifting NOX4 Amplex Red fluorescence – cell-based, HEK293-NOX4, tetracycline-induced, NOX inhibitor project, primary screen (AID 1160); settings: HEK293-NOX4, Amplex Red H2O2 fluorescence, 45 min; higher = more signal, called active from +8 up or from −8 down
# [10] = biological target: NADPH oxidase 5 (Homo sapiens) (UniProt Q96PH1); assay: compounds shifting NOX5 Amplex Red fluorescence – cell-based, HEK293-NOX5, NOX inhibitor project, primary screen (AID 1161); settings: HEK293-NOX5, ionomycin, 45 min, higher = more signal
# [11] = compound effects on lung adenocarcinoma cell viability – A549, calcein-AM fluorescence, 48 h, basal, profiling panel (AID 1162); settings: higher = more signal; also: test concentration not given here
# [12] = compound effects on differentiated 3T3-L1 adipocyte viability – cell-based, 3T3-L1 adipocytes, calcein-AM fluorescence, 48 h, basal, profiling panel (AID 1163); settings: 3T3-L1 adipocytes viability, higher = more signal; also: test concentration not given here
# [13] = compound effects on hepatocellular carcinoma cell viability – HepG2, calcein-AM fluorescence, 48 h, basal, profiling panel (AID 1164); settings: higher = more signal; also: test concentration not given here
# [14] = compound effects on multiple myeloma cell viability – MM1S, calcein-AM fluorescence, 48 h, basal, profiling panel (AID 1165); settings: higher = more signal;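 also: viability of MM1S multiple myeloma cells under basal unstimulated conditions; test concentration not given here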
# [15] = calcein-AM signal in unstimulated myeloma cells – cell-based, calcein-AM fluorescence, 48 h, PK04 Diversity Set, profiling panel (AID 1166); settings: RPMI8226 myeloma viability, higher = more signal;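 also: cells grown under basal conditions without added stimulus; test concentration not given here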
# [16] = JC-1 mitochondrial signal, unstimulated HepG2 cells – cell-based, JC-1 fluorescence, 24 h, 100 nL compound, profiling panel (AID 1167); settings: HepG2 mitochondrial potential, higher = more signal; also: test concentration not given here
# [17] = JC-1 mitochondrial signal, unstimulated adipocytes – cell-based, JC-1 fluorescence, 3T3-L1 adipocytes, 24 h, 100 nL compound, profiling panel (AID 1168); settings: JC-1 mitochondrial fluorescence, higher = more signal, called active from +8 up or from −8 down; also: test concentration not given here
# [18] = JC-1 mitochondrial signal, unstimulated myeloma cells – cell-based, JC-1 fluorescence, RPMI8226, 24 h, 100 nL compound, profiling panel (AID 1169); settings: JC-1 mitochondrial potential fluorescence, higher = more signal; also: test concentration not given here
# [19] = JC-1 mitochondrial signal, unstimulated MM1S myeloma – cell-based, JC-1 fluorescence, 24 h, 100 nL compound, profiling panel (AID 1170); settings: MM1S mitochondrial potential, higher = more signal; also: test concentration not given here
# [20] = resazurin metabolic signal in A549 cells – cell-based, resazurin fluorescence, 24 h, PK04 Diversity Set, profiling panel (AID 1171); settings: A549 viability, higher = more signal, called active from +8 up or from −8 down; also: test concentration not given here
# Chain of NADPH oxidase 5 (Homo sapiens) (Q96PH1 whole entry, looked up): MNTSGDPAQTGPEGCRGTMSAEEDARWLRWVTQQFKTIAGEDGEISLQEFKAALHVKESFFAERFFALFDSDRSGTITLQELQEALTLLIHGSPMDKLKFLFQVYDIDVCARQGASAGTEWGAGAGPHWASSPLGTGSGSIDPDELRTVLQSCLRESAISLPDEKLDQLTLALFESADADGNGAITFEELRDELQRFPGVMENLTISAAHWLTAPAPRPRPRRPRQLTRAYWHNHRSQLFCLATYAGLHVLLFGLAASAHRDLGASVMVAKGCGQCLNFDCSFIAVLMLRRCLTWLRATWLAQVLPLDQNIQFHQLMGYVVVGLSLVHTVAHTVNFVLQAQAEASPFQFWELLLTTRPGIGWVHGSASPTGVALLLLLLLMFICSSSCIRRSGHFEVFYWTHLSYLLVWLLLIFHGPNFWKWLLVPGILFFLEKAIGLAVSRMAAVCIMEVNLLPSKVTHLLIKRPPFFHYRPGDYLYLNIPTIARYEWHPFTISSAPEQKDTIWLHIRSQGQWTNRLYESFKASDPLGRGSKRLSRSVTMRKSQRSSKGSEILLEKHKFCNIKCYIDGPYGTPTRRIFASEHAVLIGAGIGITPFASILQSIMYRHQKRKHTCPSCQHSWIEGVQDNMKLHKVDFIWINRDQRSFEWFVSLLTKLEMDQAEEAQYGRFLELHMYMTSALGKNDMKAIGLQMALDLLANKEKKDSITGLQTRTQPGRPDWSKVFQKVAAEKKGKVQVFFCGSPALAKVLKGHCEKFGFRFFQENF
# Chain of NADPH oxidase 2 (Homo sapiens) (P04839 whole entry, looked up): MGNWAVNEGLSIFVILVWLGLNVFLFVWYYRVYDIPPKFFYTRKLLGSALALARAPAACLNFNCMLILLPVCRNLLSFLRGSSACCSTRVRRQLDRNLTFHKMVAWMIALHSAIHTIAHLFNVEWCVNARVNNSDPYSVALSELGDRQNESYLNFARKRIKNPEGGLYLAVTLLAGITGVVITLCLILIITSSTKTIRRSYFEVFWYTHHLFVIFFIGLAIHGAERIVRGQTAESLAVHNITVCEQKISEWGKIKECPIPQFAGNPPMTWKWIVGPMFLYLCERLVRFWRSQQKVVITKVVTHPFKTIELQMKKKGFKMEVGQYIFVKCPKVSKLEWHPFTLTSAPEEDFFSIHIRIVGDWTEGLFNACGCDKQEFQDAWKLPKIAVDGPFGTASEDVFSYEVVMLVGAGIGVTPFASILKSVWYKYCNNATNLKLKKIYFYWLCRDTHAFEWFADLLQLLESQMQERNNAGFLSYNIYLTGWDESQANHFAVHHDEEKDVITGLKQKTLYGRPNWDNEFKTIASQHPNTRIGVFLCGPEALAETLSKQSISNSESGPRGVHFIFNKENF
# Chain of NADPH oxidase 4 (Homo sapiens) (Q9NPH5 whole entry, looked up): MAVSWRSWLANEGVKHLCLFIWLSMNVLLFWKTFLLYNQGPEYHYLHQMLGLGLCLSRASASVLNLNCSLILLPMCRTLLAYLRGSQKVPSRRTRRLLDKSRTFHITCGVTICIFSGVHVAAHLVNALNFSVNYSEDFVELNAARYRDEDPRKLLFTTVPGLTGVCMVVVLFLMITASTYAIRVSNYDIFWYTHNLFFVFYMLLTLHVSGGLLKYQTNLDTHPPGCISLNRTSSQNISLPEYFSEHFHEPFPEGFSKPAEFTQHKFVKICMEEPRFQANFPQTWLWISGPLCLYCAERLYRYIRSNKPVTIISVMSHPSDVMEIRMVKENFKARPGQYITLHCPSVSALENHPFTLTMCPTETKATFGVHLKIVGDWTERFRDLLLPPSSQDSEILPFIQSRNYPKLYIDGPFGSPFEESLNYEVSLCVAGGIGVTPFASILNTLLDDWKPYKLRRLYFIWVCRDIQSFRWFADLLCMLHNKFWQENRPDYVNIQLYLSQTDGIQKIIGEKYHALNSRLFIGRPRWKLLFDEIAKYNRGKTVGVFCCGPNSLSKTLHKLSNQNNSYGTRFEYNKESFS
Structure (SMILES),z-score [1],composite z-score [2],z-score [3],z-score [4],z-score [5],z-score [6],z-score [7],z-score [8],z-score [9],z-score [10],z-score [11],z-score [12],z-score [13],z-score [14],z-score [15],z-score [16],z-score [17],z-score [18],z-score [19],z-score [20]
O=C1c2ccccc2[C@](Cc2ccccc2I)(C(=O)NC2CC2)[C@H](c2ccc(CO)cc2)N1Cc1ccccc1C(F)(F)F,-1.14 (inactive),-0.0902,8.14 (active),0.789 (inactive),4.29 (inactive),-0.165 (inactive),2.18,0.459 (inactive),-1.34 (inactive),-2.92,0.319,0.865,-0.0085,-0.645,-2.83,0.476,0.347 (inactive),-0.761,-0.154,0.272 (inactive)
CN1C(=O)C2C=CC(C(O)c3cc(C(F)(F)F)cc(C(F)(F)F)c3)N(Nc3ccccc3)C2C1=O (stereo not given),-1.07 (inactive),0.0341,0.277 (inactive),0.301 (inactive),-0.753 (inactive),0.797 (inactive),-0.77,-1.59 (inactive),-4.95 (inactive),-1.99,-1.53,-1.36,-0.78,-0.239,-0.683,-1.09,-0.551 (inactive),-0.222,0.333,0.672 (inactive)
COc1cc(C(O)C2C=CC3C(=O)N(Cc4ccccc4)C(=O)C3N2n2cnnc2)cc(OC)c1OC (stereo not given),1.31 (inactive),0.431,1.15 (inactive),-0.129 (inactive),-0.666 (inactive),-1.04 (inactive),0.866,1.24 (inactive),-0.564 (inactive),-0.665,1.39,-0.356,1.67,0.599,1.46,0.576,0.328 (inactive),0.251,0.588,-0.538 (inactive)
C=C(/C(=C/C[C@@H](OC(C)=O)c1ccc(OCCO)cc1)c1cc(C(=O)OC)ccc1OC)C(C)C,-0.2 (inactive),0.0794,8.16 (active),1.11 (inactive),1.24 (inactive),0.774 (inactive),-0.219,-0.323 (inactive),-0.645 (inactive),-1.87,0.679,-0.345,0.747,-1.83,-0.385,0.149,-0.852 (inactive),-0.799,-0.8,0.627 (inactive)
C=C(C)[C@@H]1CC=C(C(O)C2C=CC3C(=O)N(c4ccccc4)C(=O)C3N2Nc2ccc(C#N)cc2)CC1 (stereo not given in full),-2.24 (inactive),0.619,9.15 (active),3.26 (inactive),0.625 (inactive),2.49 (inactive),-0.66,-1.94 (inactive),-3.56 (inactive),-2.27,-0.391,-0.575,0.166,-0.331,0.0001,-2.47,-2.61 (inactive),-0.671,-0.641,-0.31 (inactive)
CCCCC=C[C@@H](NC(=O)c1ccccc1)c1ccccc1,-2.36 (inactive),0.0538,0.318 (inactive),0.279 (inactive),0.893 (inactive),0.765 (inactive),0.442,-0.474 (inactive),-2.77 (inactive),-2.28,-1.07,-0.417,-1.02,-0.842,-2.29,0.18,-1.04 (inactive),0.135,-0.434,0.962 (inactive)
C=CCN1C(=O)[C@]2(O[C@H](CCO)[C@@H]([Si](C)(C)c3ccc(OC)cc3)[C@@H]2C)c2cc(N3C(=O)COc4ccccc43)ccc21,0.512 (inactive),0.142,6.04 (inactive),2.56 (inactive),-0.398 (inactive),0.742 (inactive),2.03,0.617 (inactive),0.0613 (inactive),-1.94,-3.84,1.76,-4.67,-2.7,-4.36,-2.14,0.707 (inactive),-1.06,-2.25,-5.62 (inactive)
C=CCNC(=O)[C@@H]1[C@H]2C(=O)O[C@H](c3ccccc3)[C@H](c3ccccc3)N2[C@H](c2ccc(O)cc2)[C@@]12C(=O)Nc1ccc(C#CCC(C(=O)OC)C(=O)OC)cc12,-0.482 (inactive),-0.0544,5.99 (inactive),0.792 (inactive),2.3 (inactive),0.319 (inactive),-0.45,1.97 (inactive),0.448 (inactive),1.25,-0.399,-0.937,-0.6,-3.31,-4.52,-1.76,-0.271 (inactive),-1.25,-2.23,-0.395 (inactive)
